Here are results for seven molecules from PubChem BioAssay (EPA / NIEHS).

As usually defined, the AC50 is the concentration at which the activity in the assay is half-maximal.

The source made the active and inactive calls. The calls were made as follows: active = hit-call score of the fitted dose curve at least 0.9, where 1 is the maximum; inactive = score below 0.9.

Common to all, as to settings: mRNA level, 48 h; actives raise or lower the signal
Read-out in test [1]: Fatty acid synthase (Homo sapiens) (UniProt P49327)
The test can be described thus: LTEA_HepaRG_FASN: Life Technologies and Expression Analysis (LTEA) Assay for Fatty Acid Synthase (FASN) using HepaRG (AID 2283448). In a few lines: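 In human HepaRG cultures, 48 h chemical exposure (up to 100 uM, 0.5% DMSO) preceded TaqMan qRT-PCR of FASN.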

Read-out in test [2]: Cyclin Dependent Kinase Inhibitor 1A (CDKN1A), CDKN1A (gene 1026)
Put plainly: LTEA_HepaRG_CDKN1A: Life Technologies and Expression Analysis (LTEA) Assay for Cyclin Dependent Kinase Inhibitor 1A (CDKN1A) using HepaRG (AID 2283450). In a few lines:
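Cryopreserved HepaRG cells were plated and cultured 48 h, then switched to serum-free induction medium. Chemicals (eight half-log concentrations, top 100 uM, 0.5% DMSO) were applied for 48 h. Lysates underwent qRT-PCR for CDKN1A with housekeeping normalization.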

Read-out in test [3]: Cyclin D1 (CCND1), CCND1 (gene 595)
Put plainly: LTEA_HepaRG_CCND1: Life Technologies and Expression Analysis (LTEA) Assay for Cyclin D1 (CCND1) using HepaRG (AID 2283451).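 As to AC50: TaqMan qRT-PCR transcript level normalised to ACTB GAPDH and POLR2A housekeeping genes.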 In a few lines: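 Human liver HepaRG line; 48 h dosing, 8 conc. ≤100 uM, 0.5% DMSO; TaqMan qRT-PCR mRNA, 3 housekeeping genes; bidirectional curve fit vs DMSO.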

Read-out in test [4]: catalase (CAT), CAT (gene 847)
Put plainly: LTEA_HepaRG_CAT: Life Technologies and Expression Analysis (LTEA) Assay for catalase (CAT) using HepaRG (AID 2283452).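 As to AC50: TaqMan qRT-PCR signal normalized to ACTB GAPDH and POLR2A housekeeping genes.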 In a few lines: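 Expression of CAT was quantified by TaqMan qRT-PCR with ACTB/GAPDH/POLR2A normalization after 48 h chemical exposure of HepaRG. Eight-point half-log series, top 100 uM, in 0.5% DMSO; gain or loss fitted against vehicle.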

Read-out in test [5]: flavin-containing dimethylaniline monooxygenases 3 (FMO3), FMO3 (gene 2328)
The test can be described thus: LTEA_HepaRG_FMO3: Life Technologies and Expression Analysis (LTEA) Assay for flavin-containing dimethylaniline monooxygenases 3 (FMO3) using HepaRG (AID 2283453). In a few lines:
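Eight-point concentration-response in serum-free HepaRG cultures (top 100 uM, 0.5% DMSO, 48 h). Read-out: FMO3 mRNA level normalized to three endogenous control genes, fitted bidirectionally versus vehicle.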

Read-out in test [6]: Cytochrome P450 (CYP1A1), CYP1A1 (gene 1543)
Put plainly: LTEA_HepaRG_CYP1A1: Life Technologies and Expression Analysis (LTEA) Assay for Cytochrome P450 (CYP1A1) using HepaRG (AID 2283454). In a few lines:
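Induction of CYP1A1 mRNA in a human hepatic cell line was measured 48 h after dosing, with 1 mM phenobarbital as induction positive control and 0.5% DMSO vehicle as baseline for bidirectional curve fitting.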

Read-out in test [7]: CFLAR gene, CFLAR (gene 8837)
The test can be described thus: LTEA_HepaRG_CFLAR: Life Technologies and Expression Analysis (LTEA) Assay for CFLAR gene using HepaRG (AID 2283455). In a few lines: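 Transcript level by qRT-PCR (normalized to ACTB, GAPDH and POLR2A) after 48 h chemical exposure of HepaRG cells, top concentration 100 uM with half-log steps, 0.5% DMSO vehicle, duplicates; fitted bidirectionally against DMSO baseline.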

Read-out in test [8]: Forkhead box O1 (FOXO1), FOXO1 (gene 2308)
Put plainly: LTEA_HepaRG_FOXO1: Life Technologies and Expression Analysis (LTEA) Assay for Forkhead box O1 (FOXO1) using HepaRG (AID 2283456). In a few lines: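 FOXO1 transcript quantified by qRT-PCR after 48 h chemical exposure (top 100 uM, half-log steps, 0.5% DMSO) of HepaRG cells, housekeeping-normalized (ACTB/GAPDH/POLR2A). Changes fitted in both directions relative to vehicle.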

Read-out in test [9]: growth arrest and DNA damage 45 (GADD45A), GADD45A (gene 1647)
The test can be described thus: LTEA_HepaRG_GADD45A: Life Technologies and Expression Analysis (LTEA) Assay for growth arrest and DNA damage 45 (GADD45A) using HepaRG (AID 2283458). In a few lines:
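Eight-point concentration-response in HepaRG cells: 48 h chemical exposure, 0.5% DMSO vehicle, top dose 100 uM. Normalized qRT-PCR mRNA readout with bidirectional fitting relative to DMSO.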

Read-out in test [10]: Forkhead box O3 (FOXO3), FOXO3 (gene 2309)
The test can be described thus: LTEA_HepaRG_FOXO3: Life Technologies and Expression Analysis (LTEA) Assay for Forkhead box O3 (FOXO3) using HepaRG (AID 2283459). In a few lines:
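FOXO3 transcript measured by qRT-PCR (normalized to ACTB, GAPDH, POLR2A) after 48 h exposure of HepaRG cells in serum-free induction medium. Duplicates, eight half-log concentrations up to 100 uM, 0.5% DMSO; gain or loss fitted against DMSO.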

Read-out in test [11]: ABC Transporter (ABCB1), ABCB1 (gene 5243)
Put plainly: LTEA_HepaRG_ABCB1: Life Technologies and Expression Analysis (LTEA) Assay for ABC Transporter (ABCB1) using HepaRG (AID 2283460). In a few lines:
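ABCB1 transcript level measured by TaqMan qRT-PCR against three housekeeping genes after 48 h chemical exposure of differentiated HepaRG cells. Top concentration 100 uM, half-log steps, eight points, 0.5% DMSO vehicle; bidirectional fit relative to DMSO.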

Read-out in test [12]: growth arrest and DNA damage 45 (GADD45B), GADD45B (gene 4616)
Put plainly: LTEA_HepaRG_GADD45B: Life Technologies and Expression Analysis (LTEA) Assay for growth arrest and DNA damage 45 (GADD45B) using HepaRG (AID 2283461). In a few lines:
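Values are bidirectional concentration-response fits against 0.5% DMSO controls. Underlying data: qRT-PCR mRNA levels in human HepaRG liver cells treated 48 h in serum-free induction medium, eight concentrations topping at 100 uM.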

Read-out in test [13]: ABC Transporter (ABCC3), ABCC3 (gene 8714)
The test can be described thus: LTEA_HepaRG_ABCC3: Life Technologies and Expression Analysis (LTEA) Assay for ABC Transporter (ABCC3) using HepaRG (AID 2283462). In a few lines:
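Differentiated HepaRG liver cells receive test chemicals at eight concentrations (max 100 uM) for 48 h. Expression of ABCC3 is quantified by qRT-PCR against ACTB, GAPDH and POLR2A, and activity is fitted in both directions against the DMSO control.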

Read-out in test [14]: ABC Transporter (ABCB11), ABCB11 (gene 8647)
The test can be described thus: LTEA_HepaRG_ABCB11: Life Technologies and Expression Analysis (LTEA) Assay for ABC Transporter (ABCB11) using HepaRG (AID 2283463). In a few lines: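 ABCB11 transcript levels quantified by TaqMan qRT-PCR against three housekeeping genes after 48 h chemical exposure of HepaRG cultures. Concentrations up to 100 uM in half-log steps, 0.5% DMSO vehicle; both induction and suppression scored.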

Read-out in test [15]: ABC Transporter (ABCC2), ABCC2 (gene 1244)
The test can be described thus: LTEA_HepaRG_ABCC2: Life Technologies and Expression Analysis (LTEA) Assay for ABC Transporter (ABCC2) using HepaRG (AID 2283464). In a few lines: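 Gene expression of ABCC2 was determined by qRT-PCR in HepaRG cells exposed 48 h to chemicals (highest 100 uM, half-log dilutions). Activity was fitted in both directions relative to 0.5% DMSO vehicle.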

Read-out in test [16]: Broad substrate specificity ATP-binding cassette transporter ABCG2 (Homo sapiens) (UniProt Q9UNQ0)
Put plainly: LTEA_HepaRG_ABCG2: Life Technologies and Expression Analysis (LTEA) Assay for ABC Transporter (ABCG2) using HepaRG (AID 2283465). In a few lines: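 ABCG2 transcript was quantified by TaqMan qRT-PCR against three housekeeping genes in HepaRG cells. Cells were treated in duplicate for 48 h across an 8-point half-log series up to 100 uM, with 0.5% DMSO vehicle. Gain or loss versus DMSO was fit.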

Read-out in test [17]: ATP-citrate lyase (ACLY), ACLY (gene 47)
Put plainly: LTEA_HepaRG_ACLY: Life Technologies and Expression Analysis (LTEA) Assay for ATP-citrate lyase (ACLY) using HepaRG (AID 2283466). In a few lines: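 ACLY mRNA quantified by qRT-PCR on Fluidigm arrays against three housekeeping genes, after 48 h chemical treatment of HepaRG cells (top concentration 100 uM, half-log steps, 0.5% DMSO vehicle). Up- or down-regulation fitted relative to DMSO.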

Read-out in test [18]: Peroxisomal acyl-coenzyme A oxidase 1 (ACOX1) gene, ACOX1 (gene 51)
Put plainly: LTEA_HepaRG_ACOX1: Life Technologies and Expression Analysis (LTEA) Assay for Peroxisomal acyl-coenzyme A oxidase 1 (ACOX1) gene using HepaRG (AID 2283467). In a few lines:
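ACOX1 transcript levels were quantified by TaqMan qRT-PCR against three housekeeping genes after 48 h chemical exposure of differentiated human HepaRG cells. Exposure used eight half-log steps topping at 100 uM, 0.5% DMSO vehicle, in duplicate. Bidirectional curve fits were made relative to DMSO.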

Sequence of Fatty acid synthase (Homo sapiens) (P49327 whole entry, looked up): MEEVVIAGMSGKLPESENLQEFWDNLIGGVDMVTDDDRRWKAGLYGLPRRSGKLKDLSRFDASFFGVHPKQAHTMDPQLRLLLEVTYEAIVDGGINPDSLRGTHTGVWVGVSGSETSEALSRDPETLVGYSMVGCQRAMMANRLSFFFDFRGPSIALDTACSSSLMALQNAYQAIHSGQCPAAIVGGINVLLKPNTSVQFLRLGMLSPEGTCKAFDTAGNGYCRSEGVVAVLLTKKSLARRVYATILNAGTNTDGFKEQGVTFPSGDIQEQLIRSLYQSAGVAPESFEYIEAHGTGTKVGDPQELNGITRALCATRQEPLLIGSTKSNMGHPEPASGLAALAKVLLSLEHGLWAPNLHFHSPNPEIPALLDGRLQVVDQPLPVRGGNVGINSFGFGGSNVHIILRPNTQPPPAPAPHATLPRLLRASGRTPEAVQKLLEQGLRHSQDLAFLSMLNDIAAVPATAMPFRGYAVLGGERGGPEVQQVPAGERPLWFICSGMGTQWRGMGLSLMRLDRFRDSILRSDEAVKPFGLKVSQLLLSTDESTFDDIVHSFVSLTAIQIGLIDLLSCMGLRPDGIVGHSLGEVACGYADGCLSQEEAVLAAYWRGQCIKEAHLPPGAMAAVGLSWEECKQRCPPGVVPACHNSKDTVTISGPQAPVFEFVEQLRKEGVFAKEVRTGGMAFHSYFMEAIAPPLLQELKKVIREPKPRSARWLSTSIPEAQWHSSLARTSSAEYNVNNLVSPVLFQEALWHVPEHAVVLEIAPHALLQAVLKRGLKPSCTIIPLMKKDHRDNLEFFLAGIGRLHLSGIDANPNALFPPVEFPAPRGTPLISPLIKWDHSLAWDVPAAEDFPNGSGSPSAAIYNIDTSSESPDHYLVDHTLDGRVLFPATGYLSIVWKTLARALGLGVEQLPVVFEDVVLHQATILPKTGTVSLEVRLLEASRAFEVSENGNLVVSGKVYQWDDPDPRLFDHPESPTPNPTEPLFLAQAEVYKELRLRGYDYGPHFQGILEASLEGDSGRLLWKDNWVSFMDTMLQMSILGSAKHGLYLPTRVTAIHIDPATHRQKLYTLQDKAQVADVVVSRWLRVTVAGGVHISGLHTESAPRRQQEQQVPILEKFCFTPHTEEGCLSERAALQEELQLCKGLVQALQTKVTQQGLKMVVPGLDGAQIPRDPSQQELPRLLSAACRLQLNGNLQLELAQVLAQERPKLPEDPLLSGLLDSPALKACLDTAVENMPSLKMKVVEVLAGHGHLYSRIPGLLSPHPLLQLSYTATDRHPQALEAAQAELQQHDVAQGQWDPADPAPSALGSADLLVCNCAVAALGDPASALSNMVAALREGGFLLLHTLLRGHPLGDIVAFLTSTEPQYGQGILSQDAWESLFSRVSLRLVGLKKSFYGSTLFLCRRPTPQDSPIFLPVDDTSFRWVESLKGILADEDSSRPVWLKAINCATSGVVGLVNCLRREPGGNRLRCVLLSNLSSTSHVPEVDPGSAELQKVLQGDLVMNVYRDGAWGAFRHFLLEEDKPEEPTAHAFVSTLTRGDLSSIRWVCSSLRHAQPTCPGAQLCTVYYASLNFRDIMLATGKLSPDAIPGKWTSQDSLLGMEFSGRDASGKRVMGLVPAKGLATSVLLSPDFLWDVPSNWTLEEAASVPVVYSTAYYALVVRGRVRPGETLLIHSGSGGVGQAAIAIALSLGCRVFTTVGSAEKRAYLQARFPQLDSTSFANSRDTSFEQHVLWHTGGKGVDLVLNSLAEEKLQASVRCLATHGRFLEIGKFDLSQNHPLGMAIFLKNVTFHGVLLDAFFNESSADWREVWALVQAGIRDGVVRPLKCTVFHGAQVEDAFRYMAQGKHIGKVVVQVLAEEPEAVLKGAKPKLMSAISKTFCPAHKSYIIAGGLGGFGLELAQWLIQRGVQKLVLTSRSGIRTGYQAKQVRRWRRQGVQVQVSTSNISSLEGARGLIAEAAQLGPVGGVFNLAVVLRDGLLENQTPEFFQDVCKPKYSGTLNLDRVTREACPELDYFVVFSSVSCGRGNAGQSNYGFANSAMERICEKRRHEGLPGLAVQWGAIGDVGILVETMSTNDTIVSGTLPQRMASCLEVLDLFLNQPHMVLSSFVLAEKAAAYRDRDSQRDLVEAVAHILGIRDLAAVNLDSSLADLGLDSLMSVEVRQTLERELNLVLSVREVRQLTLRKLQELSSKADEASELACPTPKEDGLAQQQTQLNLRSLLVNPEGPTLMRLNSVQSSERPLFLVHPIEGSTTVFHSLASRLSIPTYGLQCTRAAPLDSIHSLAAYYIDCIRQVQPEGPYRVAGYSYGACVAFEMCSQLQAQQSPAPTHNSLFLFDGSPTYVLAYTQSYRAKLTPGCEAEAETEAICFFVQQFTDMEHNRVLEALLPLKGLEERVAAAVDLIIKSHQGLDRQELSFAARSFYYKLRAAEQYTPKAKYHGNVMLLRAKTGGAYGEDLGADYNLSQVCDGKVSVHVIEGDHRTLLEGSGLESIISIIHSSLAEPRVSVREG
Sequence of Broad substrate specificity ATP-binding cassette transporter ABCG2 (Homo sapiens) (Q9UNQ0 whole entry, looked up): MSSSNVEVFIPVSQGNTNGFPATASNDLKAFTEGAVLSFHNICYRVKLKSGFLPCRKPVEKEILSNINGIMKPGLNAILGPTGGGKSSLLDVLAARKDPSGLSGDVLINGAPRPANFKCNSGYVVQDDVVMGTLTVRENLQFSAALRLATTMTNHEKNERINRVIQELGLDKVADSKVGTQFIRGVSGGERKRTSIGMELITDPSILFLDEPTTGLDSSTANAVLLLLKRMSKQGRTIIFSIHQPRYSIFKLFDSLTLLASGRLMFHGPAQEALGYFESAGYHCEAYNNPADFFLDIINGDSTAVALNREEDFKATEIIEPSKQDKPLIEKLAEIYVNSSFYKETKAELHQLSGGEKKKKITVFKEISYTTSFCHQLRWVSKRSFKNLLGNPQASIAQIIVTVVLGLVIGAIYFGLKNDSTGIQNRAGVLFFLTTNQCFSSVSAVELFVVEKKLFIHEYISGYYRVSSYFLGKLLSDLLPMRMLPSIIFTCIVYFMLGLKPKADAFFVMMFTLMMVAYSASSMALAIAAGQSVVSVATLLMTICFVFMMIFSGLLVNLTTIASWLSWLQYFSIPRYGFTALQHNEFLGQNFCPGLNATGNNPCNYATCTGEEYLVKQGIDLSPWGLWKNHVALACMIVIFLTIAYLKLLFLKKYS

On to `Nc1c(Cl)cc([N+](=O)[O-])cc1Cl`, for which the AC50 in test [1] is 16.9 µM (active); in [3], 50 µM (active); in test [4] it was 41.4 µM (active); in test [5], 50 µM (active); in test [6] it was 7.36 µM (active); in [7], 17.7 µM (active). For the same molecule, the AC50 in test [9] was 78.9 µM (active); in [10], 7.33 µM (active); in test [11], 31.1 µM (active); in test [12], 11.9 µM (active); in [14] it was 37.4 µM (active); in [15], 84.2 µM (active). Further, the AC50 in [16] was 80.4 µM (active); in [18], 22.8 µM (active). Moreover, the call in test [2], in test [8], in [13] and in test [17] was inactive.

Turning to `CC(Oc1cccc(Cl)c1)C(=O)O` (stereo not given), the molecule was called inactive in test [1], in test [2], in test [3], in [4], in test [5] and in [6]. Moreover, the call in [7], in test [8], in test [9], in test [10], in test [11] and in test [12] was inactive. The result in test [13], in test [14], in test [17] and in [18] was inactive. For the same molecule, the AC50 in test [15] is 20.2 µM (active); in [16], 5.79 µM (active).

With `CCOP(=O)(SC(C)CC)N1CCSC1=O` (stereo not given), the molecule was called inactive in test [1], in test [2], in test [3], in test [4], in [5] and in test [6]. Also, the result in test [7], in [8], in [9], in [10], in test [11] and in test [12] was inactive. Further, the call in [13], in test [14], in [16], in test [17] and in [18] was inactive. Also, the AC50 in test [15] was 27.1 µM (active).

On to `CCNc1nc(Cl)nc(NC(C)(C)C#N)n1`, for which the call in test [1], in [2], in [3], in test [4], in [5] and in test [7] was inactive. In addition, the molecule was called inactive in test [8], in [9], in test [10], in test [11], in [12] and in test [13]. The call in [14], in test [16], in [17] and in test [18] was inactive. Further, the AC50 in test [6] is 24.9 µM (active); in test [15] it was 5.92 µM (active).

Regarding `CC(C)=CC1C(C(=O)OCN2C(=O)C3=C(CCCC3)C2=O)C1(C)C` (stereo not given), the molecule was called inactive in [1], in [2], in test [3], in test [4], in test [5] and in [7]. Further, the molecule was called inactive in test [8], in test [9], in test [10], in test [11], in [12] and in [13]. In addition, the result in [14], in test [15], in [16], in test [17] and in [18] was inactive. Besides, the AC50 in test [6] was 50 µM (active).

Regarding `CCc1cccc(C)c1N(C(=O)CCl)C(C)COC` (stereo not given), the molecule was called inactive in test [1], in [2], in test [3], in test [4], in test [5] and in test [7]. Also, the result in test [8], in test [9], in test [10], in test [11], in [12] and in test [13] was inactive. In addition, the result in test [14], in [15], in [16] and in [18] was inactive. Further, the AC50 in test [6] is 62.6 µM (active).

Take `CSC1=N[C@@](C)(c2ccccc2)C(=O)N1Nc1ccccc1`: the AC50 is 66.1 µM (active) in test [1]; 28.2 µM (active) in [2]; 50 µM (active) in [3]; 32.7 µM (active) in test [4]; 30.6 µM (active) in test [5]; 31.2 µM (active) in test [8]. The AC50 is 32 µM (active) in [9]; 23.2 µM (active) in [13]; 31.4 µM (active) in [14]; 83.6 µM (active) in [15]; 13.2 µM (active) in test [16]; 27.3 µM (active) in test [18]. In addition, the outcome in [6], in test [7], in test [10], in test [11], in test [12] and in test [17] was inactive.
